Laboratory results: the supplement of paper PMC5940239

Key:
[1] = system: Madurella mycetomatis MM55; details: 7 days
[2] = system: Madurella mycetomatis MM55; assay: IC90; higher = less potent; details: 7 days
[3] = system: Madurella mycetomatis MM55; assay: percent growth relative to solvent control; higher = less inhibition, active = 20 or less; details: 100 µM; 7 days

| Structure (SMILES) | IC50 [1] | IC90 [2] | percent growth [3] |
| --- | --- | --- | --- |
| COc1ccc(OC(C)C(=O)Nc2ccc(Cl)cc2C)cc1 (centres undefined) | 26.9 µM | 54.5 µM | 0.806% (active) |
| Cc1nnc(NCc2cccc(Cl)c2)c2ccccc12 | 29.1 µM | 62.8 µM | -0.336% (active) |
| COc1ccc(C2=NN(C3CCCCCC3)C(=O)C2(C)C)cc1OCCCCOc1ccc(-c2nn[nH]n2)cc1 | 50.9 µM | 90.9 µM | 0.849% (active) |
| CN(C)c1cc(NC(=O)Nc2ccccc2)c2ccccc2n1 | 14.2 µM | 59.1 µM | 8.07% (active) |
| CCOC(=O)c1c(NC(=O)c2c(F)c(F)c(F)c(F)c2F)sc(C(N)=O)c1C | 60.5 µM | 92.8 µM | 1.26% (active) |
| c1ccc(-c2nc(NC3CCCCC3)cc(C3CC3)n2)nc1 | 10.3 µM | 18.8 µM | 2.69% (active) |
| CCc1c(C)nc(-n2nc(C)cc2NC(=O)c2ccccc2SC)[nH]c1=O | 6.75 µM | 15.1 µM | 2.44% (active) |
| CC(C)(C)n1nc(-c2ccccc2)c2c(N)ncnc21 | 49.4 µM | 96.4 µM | 10.4% (active) |
| Cc1ccc(-c2nc(CN(Cc3ccccn3)C(C)C)cs2)o1 | 53.9 µM | 90 µM | 0.31% (active) |
| COc1ccc(CCN2CCC(NCc3cccc(N(C)C)c3)CC2)cc1 | 24.5 µM | 51.7 µM | -0.197% (active) |
| O=C(Nc1nnc(-c2ccc(Cl)s2)o1)c1ccc(Cl)s1 | 54.3 µM | 93.7 µM | 3.26% (active) |
| Cc1ccc(NC(=O)CC2COc3ccccc3O2)cc1Cl (centres undefined) | 51.9 µM | 91.3 µM | 1.24% (active) |
| COC(=O)C1=C(C)NC(C)=C(C(=O)OC(C)C)C1c1cccc2nonc12 (centres undefined) | 45.1 µM | 87.6 µM | -1.92% (active) |
